# Compound activity: PubChem, Broad Institute
# U2OS ROS induce – inducers of reactive oxygen species in cancer cells; U2OS ROS induction, H2DCF-DA fluorescence; ROS induction (% of piperlongumine), % at 10 µM; hit rate 2% among 46,000; in the data active means ROS induction above about 79%, passing the limit was not always enough;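 further: 0% = DMSO vehicle median and 100% = reference compound median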
# * hit, by the source's call. The sample as a whole holds a higher share of hits than the screen did.
SMILES,U2OS ROS induce
C[C@]12CC[C@H](O)C[C@H]1CC[C@@H]1[C@@H]2CC[C@]2(C)[C@@H](c3ccc(=O)oc3)CC[C@]12O,-5.9
CC(=O)NCC1CCCN2CCCCC12 (configuration not stated),-7.2
O=C(CCNS(=O)(=O)c1ccccc1)Nc1ccc(Br)cc1C(=O)c1ccccc1,-2.9
COC1CC(OC2C(C)OC(OC3C(C)OC(OC4C(C)OC(O[C@H]5CC[C@@]6(C)C(=CC[C@]7(O)C6CC(OC(=O)c6ccccc6)[C@@]6(C)[C@]7(O)CC[C@@]6(O)C(C)=O)C5)CC4OC)CC3OC)CC2OC)OC(C)C1O (some centres not stated),20.1
O=C1NC(=O)N(c2ccccc2)C(=O)/C1=C/c1ccco1,83.0*
C/C1=C/C(=O)O[C@@H]2C[C@@H](CC[C@H](C)/C=C\CC1)O[C@@](O)([C@@H]1CSC(=O)N1)C2,13.1
CCOC(=O)C1=NN(c2ccc(C)cc2)C2c3cccc4cccc(c34)C12 (configuration not stated),1.4
CO[C@H]1[C@H](O)[C@H](O[C@H]2CC[C@]3(C)C4CC[C@]5(C)[C@H](C6=CC(=O)OC6)CC[C@]5(O)C4CC[C@@H]3C2)O[C@@H](C)[C@@H]1O[C@@H]1O[C@H](CO[C@@H]2O[C@H](CO)[C@@H](O)[C@H](O)[C@H]2O)[C@@H](O)[C@H](O)[C@H]1O (some centres not stated),5.7
O=C1NC(=O)C(=C/C=C/c2ccccc2)C(=O)N1,-7.2
C=CC(C)(C)[C@]12C=C(OC)C(=O)N3/C(=C/c4cnc[nH]4)C(=O)N[C@@]31N(OC)c1ccccc12,-8.1
C[C@H]1O[C@@H](O[C@H]2[C@@H](O)C[C@H](O[C@H]3[C@@H](O)C[C@H](O[C@H]4CC[C@@]5(C)[C@H](CC[C@@H]6[C@@H]5CC[C@]5(C)[C@@H](C7=CC(=O)OC7)CC[C@]65O)C4)O[C@@H]3C)O[C@@H]2C)C[C@H](O)[C@@H]1O,114.2*
CC(=O)O[C@@H](c1nc2ccccc2c(=O)n1[C@@H]1C[C@@]2(OC1=O)c1ccccc1N1C(=O)[C@H](C)N(O)[C@@H]12)C(C)C,12.8
C=C1[C@@H](C)[C@H]2[C@H](Cc3ccccc3)NC(=O)[C@]23[C@H](OC(C)=O)C=C[C@](C)(O)C(=O)[C@@H](C)C/C=C/[C@H]3[C@@H]1O,23.0
C[C@@H]1O[C@@H](OC2CCC3(C)C4CCC5(C)C(C6=CC(=O)OC6)CCC5(O)C4CC[C@H]3C2)[C@H](O)[C@H](O)[C@H]1O (some centres not stated),8.1
CC[C@]12C=CCN3CC[C@@]4(c5ccc(OC)cc5N(C)[C@H]4[C@@](O)(C(=O)OC)[C@@H]1OC(C)=O)[C@@H]32,117.3*
CCC(C)[C@H]1O[C@]2(C=C[C@@H]1C)C[C@@H]1C[C@@H](C/C=C(\C)[C@@H](OC3C[C@H](OC)C(O[C@H]4C[C@H](OC)[C@@H](O)[C@H](C)O4)[C@H](C)O3)[C@@H](C)/C=C/C=C3\CO[C@@H]4[C@H](O)C(C)=C[C@@H](C(=O)O1)[C@]34O)O2 (some centres not stated),36.1
C=CCN1C(=O)/C(=C/c2cc(C)n(-c3ccccn3)c2C)C(=O)NC1=S,112.9*
C[C@@H]1O[C@@H](O[C@H]2[C@H](O)[C@@H](O)[C@H](O[C@@H]3C=C4CC[C@@H]5C(CC[C@]6(C)[C@@H](c7ccc(=O)oc7)CC[C@]56O)[C@@]4(C)CC3)O[C@@H]2CO)[C@H](O)[C@H](O)[C@H]1O (some centres not stated),60.6
COc1ccc2c(c1OC)C(=O)O[C@@H]2[C@@H]1c2cc3c(cc2CCN1C)OCO3,6.9
Cc1cc(-n2c(=S)[nH]c3ccccc3c2=O)ccc1Br,-15.4
C[C@H]1OC(O[C@H]2[C@@H](O)CC(O[C@H]3[C@@H](O)C[C@H](O[C@H]4CC[C@]5(C)C6CC[C@]7(C)[C@@H](C8=CC(=O)OC8)[C@@H](O)C[C@]7(O)[C@@H]6CC[C@@H]5C4)O[C@@H]3C)O[C@@H]2C)C[C@H](O)C1O (some centres not stated),2.5
O=C1NC(=O)C(CCc2ccncc2)(CCc2ccncc2)C(=O)N1c1ccccc1F,-12.7
CC[C@@H]1/C=C\C=C\C[C@H](C)C(O)[C@](C)(O)C(=O)[C@H](C)C(O)[C@H](C)C(=O)[C@H](C)[C@@H](O)[C@H](C)/C=C/C(=O)O[C@H]2[C@@H](C)[C@@H](CC1)O[C@@]1(CC[C@@H](C)[C@@H](C[C@H](C)O)O1)[C@@H]2C (some centres not stated),132.8*
Cn1c(CCN)nc2ccccc21,15.5
C=C1C(=O)O[C@@H]2/C=C(/C)CC/C=C(/C)C[C@@H](OC(=O)/C(=C/CO)CO)C12 (some centres not stated),66.3
